High-throughput results deposited in PubChem BioAssay by National Center for Advancing Translational Sciences (NCATS).
Sampled rows, rich in hits. Any-hit rate of the full collection: about 2%.
KCNH2 WT inh: qHTS for Inhibitors of KCHN2 3.1: Wildtype qHTS; Voltage-gated inwardly rectifying potassium channel KCNH2 (Homo sapiens), Q12809; U2OS, BacMam KCNH2, thallium flux FluxOr; active compounds read low; activity change, % at 1.84 µM; actives 0.37% (n = 340,000); AID 720551, 2013;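 active = maximum activity change below -70%; inconclusive = maximum activity change between -70% and -50%; inactive = maximum activity change above -50%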
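U2OS cells transduced with wild-type KCNH2 virus are loaded with FluxOr dye for 45 min, and thallium flux is measured in kinetic reads before and after stimulation buffer. Rate constants are normalized to DMSO controls.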
CtBP-E1A inh: qHTS Assay for Inhibitors of the CtBP/E1A Interaction; AlphaScreen GST-E1A/His-CtBP binding, 1536-well; active compounds read low; activity change, % (concentration not given with the values); actives 0.49% (n = 340,000)
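Homogeneous bead-based format: GST-tagged E1A captured on glutathione donor beads, His-tagged CtBP on nickel acceptor beads; compounds precede bead addition by 2 h at 37 °C.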
KCNH2 3.1 block: qHTS for Inhibitors of KCHN2 3.1: Mutant qHTS. AID 720553, 2013. U2OS KCNH2 3.1, thallium flux FluxOr; active compounds read low. Potassium voltage-gated channel subfamily H member 2, brain isoform KCNH2 3.1 (human). activity change, % (tested at about 1.8 µM). actives 0.95% (n = 340,000);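 active = maximum activity change below -70%; inconclusive = maximum activity change from -70% to -50%; inactive = maximum activity change above -50%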;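 note: thallium influx rate constant from kinetic fluorescence after stimulation buffer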
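Thallium flux read-out: FluxOr dye with Red40 quencher in HBSS/HEPES, 45 min at RT. Rate constants from kinetic reads were normalized to positive and negative DMSO controls. Cells: U2OS virally expressing the 3.1 isoform.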
Six1-Eya2 blk: qHTS Assay for Inhibitors of the Six1/Eya2 Interaction; activity change, % (no concentration beside the values); AID 651725, 2012; AlphaScreen GST-Six1/His-Eya2 binding, biochemical; active compounds read low; actives 0.56% (n = 360,000); Homeobox protein SIX1 (Homo sapiens) + Protein phosphatase EYA2 (Homo sapiens), …
Target sequence (O00167 whole entry, looked up): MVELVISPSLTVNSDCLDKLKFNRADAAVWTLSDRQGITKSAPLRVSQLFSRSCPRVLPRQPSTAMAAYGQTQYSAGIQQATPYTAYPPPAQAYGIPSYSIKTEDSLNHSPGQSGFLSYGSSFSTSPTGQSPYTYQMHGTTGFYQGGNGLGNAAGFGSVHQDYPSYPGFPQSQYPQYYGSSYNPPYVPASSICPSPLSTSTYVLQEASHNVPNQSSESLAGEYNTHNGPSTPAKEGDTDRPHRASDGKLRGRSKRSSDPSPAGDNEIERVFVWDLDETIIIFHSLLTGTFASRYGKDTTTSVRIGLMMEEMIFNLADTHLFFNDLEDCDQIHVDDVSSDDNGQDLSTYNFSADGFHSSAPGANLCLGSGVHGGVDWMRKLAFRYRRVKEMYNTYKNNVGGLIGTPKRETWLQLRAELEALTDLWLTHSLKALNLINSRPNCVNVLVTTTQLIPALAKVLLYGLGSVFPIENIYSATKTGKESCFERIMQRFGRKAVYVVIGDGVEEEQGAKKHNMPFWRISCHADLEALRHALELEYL
Target sequence (Q15475 whole entry, looked up): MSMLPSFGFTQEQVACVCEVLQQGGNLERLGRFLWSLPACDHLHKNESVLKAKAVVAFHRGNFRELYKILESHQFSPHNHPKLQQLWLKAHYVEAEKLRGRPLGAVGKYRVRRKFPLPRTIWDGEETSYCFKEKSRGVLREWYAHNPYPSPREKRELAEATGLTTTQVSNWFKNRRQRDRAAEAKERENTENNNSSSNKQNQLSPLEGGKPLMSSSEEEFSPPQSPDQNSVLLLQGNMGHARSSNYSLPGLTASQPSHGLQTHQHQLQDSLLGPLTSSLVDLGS
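AlphaScreen with GST-Six1 and His-Eya2 (5X mix: 250 nM and 500 nM), glutathione donor and nickel acceptor beads; buffer 50 mM Tris pH 8.0, 300 mM NaCl, 1 mM TCEP; 1 h at 37 C in the dark.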
KDM4E inh: qHTS Assay for Inhibitors of Human Jumonji Domain Containing 2E (JMJD2E); Lysine-specific demethylase 4E (Homo sapiens), B2RXH2; JMJD2E catalytic domain, FDH-coupled NADH fluorescence (FDH is formaldehyde dehydrogenase); Potency, µM (top dose mostly 57.1 µM), usual class: inhibitors; actives 1.6% (n = 230,000); AID 2147, 2009; active = well fitted inhibition curve with a large enough effect, not every such curve was filed as active; inconclusive = small, poorly fitted or top-dose-only effect, or another doubt; inactive = no such curve, though single readings can be large or run the other way; note: nearly all actives have a fitted effect of over 50% in size
Each line names hits and unclear results; the compound was inactive in the other large screens. Cut-off read from the data, not from the text of the source, unless noted: active = activity change below about -65%; inconclusive = mostly about -30% to -63%; inactive = weaker than that.

CC(=O)NC(c1cccs1)c1cc([N+](=O)[O-])c2cccnc2c1O (stereo not given)	CtBP-E1A inh -87, Six1-Eya2 blk -89, KDM4E inh 8.9µM
COc1ccc(CN2CCC(n3nccc3NC(=O)CCc3ccccc3)CC2)c(C)c1C	KCNH2 3.1 block -81 (no result: CtBP-E1A inh, KDM4E inh)
Cc1cc(/C=C2/NC(=O)NC2=O)c(C)n1-c1ccccn1	KDM4E inh 25.1µM
COc1ccc(C2=NOC(Cn3nc(C(=O)NCc4cccc(C(F)(F)F)c4)cc3-c3ccccc3)C2)cc1 (stereo not given)	KCNH2 3.1 block -73.9 (no result: KDM4E inh)
CC1Cc2ccccc2N1NC(=O)c1ccc(Cl)c(S(N)(=O)=O)c1 (stereo not given)	Six1-Eya2 blk -85
CC(=O)Nc1cc(Br)ccc1O	none
C[N+]1=C(/C=C/Nc2ccccc2Cl)C(C)(C)c2ccccc21	KCNH2 WT inh -80.4
O=C(CSc1nnc(CNC(=O)c2c(F)cccc2F)o1)Nc1ccc2c(c1)OCO2	none (no result: KDM4E inh)
CCOC(=O)c1sc2c(c1C)c(=O)n(Cc1ccccc1)c(=O)n2CCN(C)C	KCNH2 3.1 block -109 (no result: KDM4E inh)
O=C(O)CCN1C(=O)/C(=C\c2ccc(-c3nc4ccccc4s3)o2)SC1=S	CtBP-E1A inh -75, Six1-Eya2 blk inconclusive
O=C(Nc1cccc(O)c1)c1ccc(Br)cc1	none
COCC(=O)N/N=C/c1c(C)[nH]n(-c2ccccc2)c1=O	CtBP-E1A inh -90, Six1-Eya2 blk -77
CC(=O)c1ccc(Oc2cc(C)nc(N3CCOCC3)n2)cc1	KCNH2 3.1 block -136.4
O=[N+]([O-])c1ccc(Cl)c(/C=N/n2c(-c3ccncc3)n[nH]c2=S)c1	CtBP-E1A inh -72.9, Six1-Eya2 blk -78.9
COc1ccc(-c2nnn(CC(=O)NC3CCCc4ccccc43)n2)cc1OC (stereo not given)	none
CC(=O)C(C(C)=O)c1c(Cl)c(O)c(O)c2c(C(=O)c3ccccc3)coc12	KDM4E inh 16µM
CO/N=C/c1cccn1-c1nccc(OC)c1C#N	KCNH2 WT inh -196, KCNH2 3.1 block -190
CN(C)c1ccc(-n2cccc2)cc1	CtBP-E1A inh inconclusive, Six1-Eya2 blk -67.9, KDM4E inh inconclusive
NC(=O)COC(=O)c1cccc2c1-c1ccccc1C2=O	CtBP-E1A inh inconclusive, Six1-Eya2 blk inconclusive
COc1cccc(CN(CC(=O)NCC2CCCO2)C(=O)CNS(=O)(=O)c2ccccc2)c1 (stereo not given)	none (no result: KDM4E inh)
C=CCSc1nnc(-c2cc(C(C)(C)C)nn2Cc2ccc(F)cc2)n1C	none
O=C(N/N=C\c1ccccc1)c1sccc1-n1cccc1	none
O=C(N/N=C/c1cc(Br)cc(Br)c1O)c1ccncc1	CtBP-E1A inh -92.9, Six1-Eya2 blk -79.6, KDM4E inh inconclusive
CCOc1ccc(C(=O)NC(=S)N2CCN(c3ccc(C(F)(F)F)cc3[N+](=O)[O-])CC2)cc1	KCNH2 WT inh inconclusive, KCNH2 3.1 block -70
COc1ccc(C(=O)NC2CCN(CC(=O)Nc3cccc(C)c3)CC2)cc1OC	none
CCOc1ccc(N2CC(C(=O)Nc3ccc(N4CCOCC4)cc3)CC2=O)cc1 (stereo not given)	KCNH2 WT inh -104
COc1cccc(/C=N/Nc2ccccc2C(=O)O)c1O	none (no result: KDM4E inh)
Cc1ccc(C(=O)NCC(c2ccco2)N2CCc3ccccc32)cc1C (stereo not given)	none (no result: KDM4E inh)
O=C(O)c1ccccc1NN=Cc1ccccc1	KCNH2 3.1 block -77 (no result: KDM4E inh)
Cc1cccc(NC(=O)NCC(c2ccc(F)cc2)N2CCN(C)CC2)c1 (stereo not given)	none (no result: CtBP-E1A inh, KDM4E inh)
Cc1ccc(NC(=O)c2nc[nH]c2C(=O)N2CCOCC2)c(C(=O)c2ccccc2)c1	none
O=C(CNC(=O)c1ccc(F)cc1)N/N=C/c1cc(Br)ccc1OC(=O)/C=C/c1ccco1	CtBP-E1A inh inconclusive
C[C@@H]1CN([C@H](C)CO)C(=O)CCCn2nncc2CO[C@H]1CN(C)C(=O)c1cc(-c2ccccc2)on1	KCNH2 3.1 block -97 (no result: KDM4E inh)
COc1cc(C)ccc1OCc1cc(C(=O)NC(c2ccccn2)C(F)(F)F)no1 (stereo not given)	KCNH2 3.1 block -87 (no result: KDM4E inh)
Cc1c(NC(=O)CCCN2C(=O)c3cccc4cccc(c34)C2=O)c(=O)n(-c2ccccc2)n1C	KDM4E inh inconclusive
CCCn1nc(C(=O)NNC(=O)c2cc(S(=O)(=O)NC)ccc2Br)c2ccccc2c1=O	none (no result: KDM4E inh)
O=C(N/N=C/c1ccccc1F)c1ccc(COc2ccccc2Cl)o1	none
CC1(C)CC2(CC(c3ccc(F)cc3)c3ccc(O)cc3O2)NC(=S)N1 (stereo not given)	none
Cc1cc(NC(=O)CSCC(=O)N(c2cccc(Cl)c2)C(C(=O)NC2CCCCC2)c2ccc(O)c(O)c2)no1 (stereo not given)	KDM4E inh 10µM
O=[N+]([O-])c1ccc(C=Nc2ccc(Cl)c([N+](=O)[O-])c2)s1	KDM4E inh 14µM (no result: KCNH2 WT inh, CtBP-E1A inh, KCNH2 3.1 block, Six1-Eya2 blk)
COc1ccc(CCN(C)C(=O)/C=C/c2c(Cl)nc3ccccn23)cc1OC	none
COc1cccc(/C=N/NC(=O)C(C)n2nc(C)c([N+](=O)[O-])c2C)c1O (stereo not given)	CtBP-E1A inh -66, Six1-Eya2 blk -89, KDM4E inh 14µM
COc1ccccc1C(=O)NCC(=O)N/N=C/c1cc(Br)ccc1OC(=O)/C=C\c1ccco1	Six1-Eya2 blk -74.2 (no result: KCNH2 WT inh, CtBP-E1A inh)
COc1ccccc1N1CCN(C(=O)C2CCC(Cn3c(=S)[nH]c4ccccc4c3=O)CC2)CC1 (stereo not given)	none
S=c1[nH]nc(-c2ccccn2)n1/N=C/c1ccccc1	Six1-Eya2 blk inconclusive, KDM4E inh inconclusive
Cc1cc(C)c2c(=O)n(CC(=O)NCCCN3CCN(c4ccccc4F)CC3)sc2n1	KDM4E inh 28µM
Cc1ccc(N=Nc2cc(C)ccc2N)cc1	CtBP-E1A inh -80, Six1-Eya2 blk inconclusive
CCc1ccc2[nH]c(=O)c(C3C(C#N)=C(N)Oc4c3ccc3cccnc43)cc2c1 (stereo not given)	CtBP-E1A inh -86, Six1-Eya2 blk inconclusive, KDM4E inh inconclusive
Cn1c(N)c(C(=O)COC(=O)CCC(=O)c2ccc(F)cc2)c(=O)n(C)c1=O	none
Nn1cnnc1N/N=C/c1cc(Br)cc(Br)c1O	CtBP-E1A inh -90.9, Six1-Eya2 blk -91.8, KDM4E inh inconclusive
O=[N+]([O-])c1ccccc1N/N=C/c1c[nH]c2ccccc12	CtBP-E1A inh -78, Six1-Eya2 blk -84
Cc1ccc(-n2sc3ccccc3c2=O)cc1S(=O)(=O)N1CCCCC1	CtBP-E1A inh inconclusive, Six1-Eya2 blk inconclusive, KDM4E inh 11.2µM
CC(CN1CCOCC1)OC(=O)c1ccc2c(c1)OCCO2 (stereo not given)	KCNH2 WT inh -262
COc1cc2ccnc(C=NO)c2cc1OC	Six1-Eya2 blk -86 (no result: KDM4E inh)
O=C(CSc1nnc(-c2ccncc2)o1)Oc1ccccc1	none
CCN(CC)c1ccc(/C=N/NC(=O)c2ccoc2C)c(O)c1	KDM4E inh 11µM
Cc1ccc(OCC(=O)Nc2cccc(O)c2)cc1C	none
CCOC(=O)N1CCC(N2CCCC(C(=O)c3cccc(OC)c3)C2)CC1 (stereo not given)	none
CC(=O)C1C(c2ccccc2)c2c(noc2C)CC1(C)O (stereo not given)	none
